Source: PubChem BioAssay (NCI)
“And” between values parts separate entries of the source, which are not always exact repeats. Equal values may be shown once. Compounds without any hit were thinned out: in the full panel of roughly 83,000, 20% have a hit.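 How to read the values: 0–100, growth inhibition (40 = 60% inhibited); 0, no net growth; -100 to 0, cell death (-40 = 40% of starting cells died; -100 = all dead).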 Unmarked numbers belong to inactive results. The source made the active and inactive calls. How the source made its calls: active means growth percent below 10; inactive means the rest.

Test system: MDA-MB-468 breast
Test: NCI-60 one-dose screen, 48 h (100 = growth as untreated, 0 = no growth, -100 = all killed)
Details: 10 µM unless noted

| Compound | growth |
| --- | --- |
| COc1cc(OC)c2ccc(=O)oc2c1 | 103% |
| COc1ccc(/C=C(/C)c2ccc3ccc(OC)cc3[o+]2)c(O)c1 | 67.7% |
| COc1ccc(C(=O)/C=C/c2ccccc2)cc1S(N)(=O)=O | 66.1% |
| Cc1ccc(-c2nc(C#N)c(S(=O)(=O)n3nc(-c4ccccc4)cc3N)o2)cc1 | 63.1% |
| CC1(C)CC[C@]2(C(=O)N3CCOCC3)CC[C@]3(C)C(=CC[C@@H]4[C@@]5(C)C/C(=C/c6ccccn6)C(=O)C(C)(C)[C@@H]5CC[C@]43C)[C@@H]2C1 | 40.8% |
| CC[N+](C)(CC)CCO | 91.8% |
| CCCCCCCCCCCCCCCCCCOc1ccccc1CC(=O)NCC[N+](C)(C)C | 19% |
| Cc1cc(=O)oc2cc(Oc3nc(Br)cn4c(Br)cnc34)ccc12 | 41.4% |
| CCN=Cc1c(O)c(O)c(C(C)C)c2cc(C)c(-c3c(C)cc4c(C(C)C)c(O)c(O)c(C=NCC)c4c3O)c(O)c12 | 55.7% |
| COc1ccc2c(c1)C=CC(C#N)N2C(=O)c1ccccc1 (stereo not given) | 13.1% |
| O=C(Nc1ccc(N2CCNCC2)cc1)c1[nH]ncc1Nc1cc(Oc2ccccc2)ncn1 | 34.6% |
| Cc1ccc(Sc2nnc(/N=C3\C(=O)Nc4ccccc43)s2)cc1 | 102% |
| C=C(C)[C@@H]1CC[C@]2(C(=O)O)CC[C@]3(C)[C@H](CC[C@@H]4[C@@]5(C)C[C@@H](CC#Cc6ccc(Cl)cc6)C(=O)C(C)(C)[C@@H]5CC[C@]43C)[C@@H]12 | 16.9% |
| CS(=O)(=O)OCC1NC(=O)C(COS(C)(=O)=O)NC1=O (stereo not given) | 87% and 79.3% |
| COc1cc(/C=C2\CN(S(=O)(=O)c3ccccc3)C/C(=C\c3cc(CN4CCCC4)c(O)c(OC)c3)C2=O)cc(CN2CCCC2)c1O | -32.1% (active) |
| COc1nc2c(cc1S(=O)(=O)c1ccccc1)CCc1c-2cnn1-c1ccccc1Cl | 40.4% |
| O=C(Cn1cc[n+](CC(=O)c2ccc(-c3ccccc3)cc2)c1)Nc1cccc2cccnc12 | 8.42% (active) |
| N=C(N=C(N)N)N1CCOCC1 | 100% and 101% |
| Cc1cc(N/N=C/c2ccccn2)nc2ccccc12 | -13.3% (active) |
| O=C1N/C(=N\c2nnc(-c3ccc(O)cc3)s2)S/C1=C\c1ccccc1O | 99.4% |

| Compound | growth |
| --- | --- |
| Cc1[nH]c(C(=O)Nc2ccc(S(=O)(=O)N3CCCCC3)cc2OCCOCCOCCOCCOCCOCCOCCOCCOCCOc2cc(S(=O)(=O)N3CCCCC3)ccc2NC(=O)c2[nH]c(C)c3c2CCCCC3=O)c2c1C(=O)CCCC2 | -11.1% (active) |
| COc1ccc(C(=O)NC(=O)Nc2ccc3c(c2)NC(=O)/C3=C\c2[nH]c(C)c(C(=O)O)c2C)c(F)c1 | 12.3% |
| Oc1ccc(Cc2ccccc2)c2cccnc12 | -21.1% (active) |
| CCCNc1nc(SC)nc(-c2cccc(N)c2)c1C#N | 114% |
| S=C(c1ccccc1)N1CCN(c2cccc(Cl)c2)CC1 | 105% |
| Cc1ccccc1N1CCN(C2=C(Cl)C(=O)c3ncccc3C2=O)CC1 | -68.8% (active) |
| C=C1CC[C@@H]2[C@](C)(COC(C)=O)[C@H](OC(C)=O)CC[C@@]2(C)[C@@H]1CC(Nc1ccc(S(=O)(=O)Nc2ncccn2)cc1)C1=CCOC1=O (stereo not given in full) | -54% (active) |
| COc1cc(C(C)n2cc(-c3ccccc3)nn2)ccc1OC1CCCCC1 (stereo not given) | 8.89% (active) |
| CN1CCN(CC(=O)Nc2ccc3ncnc(Nc4ccc(Oc5cccc(C(F)(F)F)c5)c(Cl)c4)c3c2)CC1 | -61.3% (active) |
| Cc1ccc(-c2nc3nc(-c4ccc(Br)cc4)nc(N4CCCNCC4)c3o2)cc1 | -65% (active) |
| CCCC/C(CC)=N\NS(=O)(=O)c1ccc([N+](=O)[O-])cc1 | 109% |
| O=C(CSc1nc(-c2ccccc2)cn1-c1ccc(Cl)cc1)c1ccc([N+](=O)[O-])cc1 | 72.5% |
| CN1C(=O)N(C)C2C1NN=c1s/c(=C\c3ccccn3)c(=O)n12 (stereo not given) | 88.8% |
| CN(Cc1cnc2nc(N)nc(N)c2n1)c1ccc(C(=O)NC(CCC(=O)O)C(=O)O)cc1Br (stereo not given) | 42.4% |
| COc1ccc2nc3cc(Cl)ccc3c(N3CCN(c4ccnc(Nc5ccc(F)cc5)n4)CC3)c2c1 | 63.8% |
| COc1ccc(S(=O)(=O)NCCCNc2cc(-c3c(-c4cccc(OC)c4)nc4sccn34)ccn2)cc1 | 11.3% |
| COc1cc(C2C3=C(COC3=O)N(CCO)c3cc4c(cc32)CCC4)cc(OC)c1OC (stereo not given) | 0.574% (active) |
| CC1CCC(C(=O)O)N1 (stereo not given) | 106% |
| CC1(C)CCC(C)(C)NC(=S)N1 | 103% |
| O=C(CSc1nc2ccc([N+](=O)[O-])cc2[nH]1)Nc1cccc([N+](=O)[O-])c1 | -1.47% (active) |
